Several values for one entry are separate records, joined by “and”; a condition that tells them apart may be missing. Identical values can stand only once. About 83,000 compounds went through this panel and 20% of them were active in at least one assay; those are over-represented in the sample as a whole.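 Percent growth is the endpoint: 0 to 100 indicates growth inhibition (40 means 60% inhibition), 0 means no net growth, and negative values indicate cell death.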 A number with no mark means an inactive call. Activity calls are given as the source filed them. Where a SMILES comes first, the peptide text is derived from it.

The assay deals with SK-OV-3 ovarian. Briefly: NCI-60 one-dose screen, 48 h (100 = growth as untreated, 0 = no growth, -100 = all killed). Particulars: 10 µM unless noted. On the procedure:
Growth inhibition of the SK-OV-3 human tumor cell line is measured as a screen for anti-cancer activity. Cells are grown in 96 well plates and exposed to the test compound for 48 hours. Compounds are tested at a single concentration, which is 10^-5 M for most compounds. The reported endpoint is percent growth (GI% or GIPRCNT), where numbers from 0 - 100% represent growth inhibition, and numbers from -100% - 0 represent cell death. For example, a value of 40 represents 60% growth inhibition. A value of 0 means no net growth occurred over the course of the experiment. A value of -40 indicates 40% of cells at the beginning of the experiment died by the end of the experiment. A value of -100 means all cells are dead at the end of the experiment.
NCI-60 Human Tumor Cell Lines Screen was performed using the standard one-dose NCI protocol, which is described in more detail at https://dtp.cancer.gov/discovery_development/nci-60/default.htm.
Compounds with GIPRCNT values below 10 were considered active. Activity score was based on GIPRCNT using the following formula: […]
Score is 0 for GIPRCNT values of 100 or above, 50 for GIPRCNT values of 0, and 100 for GIPRCNT values of -100.
On to `CC(C)NCC(O)c1ccc(O)c(O)c1` (stereo not given), for which the growth was 95.5% and 94.9% and 102%.
In the case of `CN(C)CC1CCCCCC(CN(C)C)C1=O` (stereo not given) it was 107%.
In the case of `O=c1n(CC2CO2)c(=O)n(CC2CO2)c(=O)n1CC1CO1` (stereo not given) it was 68.6%.
`CC(C)(O)C(=O)O`: the growth was 97.9%.
`O=[N+]([O-])c1cccc(SSc2cccc([N+](=O)[O-])c2)c1`: the growth was 97.8%.
In the case of `Oc1ccc(Cc2ccccc2Cl)c(O)c1` it was 104%.
In the case of `CC(=O)NCC(=O)c1ccc([N+](=O)[O-])cc1` it was 108%; in that of `CCCCCCCCCCNC(=O)CI`, 5.75% (active).
Consider `COc1ccc2cc1Oc1ccc(cc1)C[C@H]1c3cc(c(OC)cc3CCN1C)Oc1c(OC)c(OC)cc3c1[C@H](C2)N(C)CC3`, for which the growth was 110%.
For `O=C(/C=C/c1ccccc1)c1ccccc1`, the growth was 91.7%.
`CC1=C/C(O)CC(=O)Cc2nc(co2)C(=O)N2CCC=C2C(=O)OC(C(C)C)C(C)/C=C\C(=O)NC/C=C\1` (stereo not given): the growth is 119%.
Turning to `ClCCOCCOc1ccc(C2CCCCC2)cc1`, the growth is 102%.
With `CCN(CCNS(C)(=O)=O)c1ccc(N)c(C)c1`, the growth was 98.6% and 96%.
Consider `O=CN1CCCCC1`, for which the growth was 113%.
In the case of `Nc1ccc2c(O)cc(S(=O)(=O)O)cc2c1` it was 96.1% and 96.6%.
In the case of `N#CC(C#N)N=Nc1cc(Cl)ccc1Cl` it was 99.2%; in that of `CC1(C)COC(=S)N1`, 109%.
In the case of `OCC1OC(O)C(O)C(O)C1O` (stereo not given) it was 109%; in that of `CCCCCCCCCCCCCCCCC(C(=O)O)C(O)(CC(=O)O)C(=O)O` (stereo not given), 98.3% and 36.1%; in that of `NC(Cc1c[nH]c2ccccc12)C(=O)O` (stereo not given), 106% and 105%.
In the case of `Cl`, the growth was 115%.
In the case of `NC1CCC(C(=O)O)CC1` (stereo not given) it was 101% and 106%; in that of `CC(=O)Nc1ccc(S(N)(=O)=O)cc1`, 95.4% and 99.8%; in that of `CCc1cc(C)cc(O)c1`, 102%.
For `Cc1cc(-c2ccc(N=Nc3ccc4c(S(=O)(=O)O)cc(S(=O)(=O)O)c(N)c4c3O)c(C)c2)ccc1N=Nc1ccc2c(S(=O)(=O)O)cc(S(=O)(=O)O)c(N)c2c1O`, the growth was 102%.
In the case of `CC(=O)OC(C)C(=O)NCC(C)O` (stereo not given) it was 95.3%.
In the case of `CC(=O)OCC1OC(OC(C)=O)C(OC(C)=O)C(OC(C)=O)C1OC(C)=O` (stereo not given) it was 102% and 106%.
Turning to `OC1COC(OCc2ccccc2)C(O)C1O` (stereo not given), the growth was 98.9%.
In the case of `O=C1CSC2=NCCN12` it was 105% and 124%.
As to `Nc1cc(N)c(N)cc1N`, the growth was 98.4%.
Turning to `CC1CCC(C(C)C)C(NNC(N)=O)C1` (stereo not given), the growth is 109%.
`O=C1OC(c2ccccc2)=N/C1=C\c1ccccc1`: the growth is 97.2%.
In the case of `COc1ccc(C(=O)CC(c2ccccc2)C(C#N)c2ccccc2)cc1` (stereo not given) it was 102%; in that of `Fc1ccc([I+]c2ccc(F)cc2)cc1`, 68.4%.
Consider `NC(Cc1ccccc1)C(=O)NC(Cc1ccccc1)C(=O)O` (stereo not drawn) (H-Phe-Phe-OH; configuration not given here), for which the growth is 97.6% and 110%.
In the case of `Nc1ncnc2c1ncn2C1OC(COP(=O)(O)O)C(O)C1O` (stereo not given) it was 114%; in that of `O=C(CO)C(O)C(O)C(O)C(O)CO` (stereo not given), 87.8% and 85.7%.
In the case of `c1ccc(CNCCNCc2ccccc2)cc1`, the growth was 107%.
In the case of `O=C(O)CCCl` it was 118%; in that of `O=C1C=C(Nc2ccccc2)c2ccccc2C1=O`, 108% and 90.9%.

The values above are taken from PubChem BioAssay (NCI).
